From PubChem BioAssay
BoNT F protease = BoNT F light chain protease inhibition | inhibition, % at 10 µM | Multiplex microsphere protease cleavage assay, flow cytometry | actives 0.22% (n = 360,000) | AID 588497; in the data active means inhibition above about 35%, passing the limit was not always enough; inconclusive means no clear call, values can overlap the other calls; further: plate controls were buffer without enzyme for full effect and enzyme alone for no effect
SSB-PriA inh = inhibitors of Klebsiella pneumoniae PriA binding to SSB C-terminal tail | AID 1272365 | AlphaScreen SSBct-PriA binding, biotinylated peptide | actives 0.6% (n = 430,000) | inhibition, % at 33 µM; in the data active means inhibition mostly above about 37%, no sharp cut-off; inactive means mostly below about 20%;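 further: plate controls were negative control peptide for no effect and reference peptide for full effect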
Anthrax LF inh2 = inhibitors of Bacillus anthracis lethal factor protease. P15917. multiplex microsphere protease cleavage assay, LF. inhibition, % at 10 µM. actives 0.12% (n = 360,000). AID 588501; further: plate controls were buffer without enzyme for full effect and enzyme alone for no effect
Target sequence (P15917 whole entry, looked up): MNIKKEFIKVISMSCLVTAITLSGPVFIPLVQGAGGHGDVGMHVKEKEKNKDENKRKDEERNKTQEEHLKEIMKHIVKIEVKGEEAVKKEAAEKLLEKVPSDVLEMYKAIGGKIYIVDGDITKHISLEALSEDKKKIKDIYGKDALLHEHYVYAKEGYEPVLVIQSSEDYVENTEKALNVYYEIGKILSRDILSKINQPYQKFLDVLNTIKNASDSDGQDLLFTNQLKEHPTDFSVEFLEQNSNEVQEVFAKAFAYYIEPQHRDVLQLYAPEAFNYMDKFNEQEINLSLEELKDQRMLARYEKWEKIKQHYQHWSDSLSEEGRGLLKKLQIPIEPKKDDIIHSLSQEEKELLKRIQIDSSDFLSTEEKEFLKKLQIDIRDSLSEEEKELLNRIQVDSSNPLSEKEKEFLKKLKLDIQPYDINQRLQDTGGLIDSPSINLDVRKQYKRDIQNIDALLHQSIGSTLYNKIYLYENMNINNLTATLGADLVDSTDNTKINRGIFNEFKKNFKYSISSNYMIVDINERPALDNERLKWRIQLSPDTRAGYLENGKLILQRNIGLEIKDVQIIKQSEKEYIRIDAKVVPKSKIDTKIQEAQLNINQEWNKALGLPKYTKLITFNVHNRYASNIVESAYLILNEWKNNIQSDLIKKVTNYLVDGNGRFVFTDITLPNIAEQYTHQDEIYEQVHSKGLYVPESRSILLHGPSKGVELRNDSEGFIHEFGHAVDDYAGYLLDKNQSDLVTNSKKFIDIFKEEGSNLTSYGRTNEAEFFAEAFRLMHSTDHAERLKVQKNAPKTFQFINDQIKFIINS
BoNT A protease = inhibitors of Botulinum neurotoxin A light chain protease | multiplex microsphere protease substrate cleavage, flow cytometry | inhibition, % at 10 µM | actives 0.17% (n = 360,000) | AID 588499; further: plate controls were buffer without enzyme for full effect and enzyme alone for no effect
Bead autofluor = compound fluorescence in toxin protease inhibitor counterscreen; fluorescence intensity (test concentration not listed); AID 624483; compound autofluorescence counterscreen, microsphere flow cytometry; hits give high values; actives 3.1% (n = 360,000); in the data active means fluorescence intensity above about 16000; inconclusive means no clear call, values can overlap the other calls
Numbers without * were called inactive; ? = inconclusive; / = not tested or not shown. The list is not random: actives were taken first. Their share in the collection is about 3.1%. Unless noted, no stated cut-off is given here; in the data, active means inhibition above about 30%; inconclusive means no clear call, values can overlap the other calls; inactive means below that.

SMILES | BoNT F protease | SSB-PriA inh | Anthrax LF inh2 | BoNT A protease | Bead autofluor
COc1ccc(NC(=S)Nc2cc(-c3ccccc3)[nH]n2)cc1Cl | -17 | 8 | -4 | -2 | 11985
Nc1ccccc1-c1nc2ccccc2[nH]1 | 3 | 2 | -3 | 1 | 22286*
Cc1ccc(/C=C2\SC(=S)N(CCC(=O)N3CCCCC3)C2=O)cc1 | -17 | -6 | 5 | -1 | 4463
O=C1c2cccnc2C(=O)N1Cc1ccc(F)cc1 | 3 | 0 | -9 | 3 | 21659*
COC(=O)COc1nsnc1N1CCOCC1 | -9 | -4 | -13 | -6 | 24961*
CCS(=O)(=O)N1CCN(C2Cc3ccccc3C2)CC1 | 0 | -8 | -1 | ? | 22089*
Cn1nc(CNC(=O)Nc2ccccc2C(F)(F)F)cc1-c1ccco1 | / | -7 | / | / | /
O=C(Cc1ccc(NS(=O)(=O)Cc2ccccc2)cc1)N1CCOCC1 | / | -11 | / | / | /
O=S(=O)(NCC1CCN(S(=O)(=O)c2cccnc2)CC1)c1ccc2c(c1)CCCC2 | / | -3 | / | / | /
O=C(NC1CCCCCCC1)C1CCN(c2nc3ccccc3o2)CC1 | -6 | -10 | -3 | -4 | 17616*
CSc1ccc(CNc2nc3ccccc3n3cnnc23)cc1 | -4 | -19 | -4 | -1 | 4423
NC1=NC(=O)/C(=C/c2cccs2)S1 | -2 | -14 | -1 | -1 | 23925*
CCOc1ccc(C(=S)NC2CCCCC2)cc1 | 2 | -3 | -4 | ? | 20072*
O=[N+]([O-])c1ccc(C=NNC(=S)Nc2ccc(Cl)cc2Cl)s1 | / | 0 | / | / | /
Cc1cnc(NC(=O)CSc2nnc(Cc3ccccc3)n2C)s1 | -5 | -11 | -1 | -4 | 21335*
CCc1ccc(Nc2ccc(S(=O)(=O)N3CCOCC3)cc2[N+](=O)[O-])cc1 | -4 | 61* | -1 | 0 | 1872
COc1ccc(NC(=O)CSc2nc(N)c(C#N)cc2C#N)cc1 | 1 | -11 | -3 | 1 | 7786
O=C(Nc1ccon1)c1ccc2c(c1)OCO2 | 0 | -11 | 2 | ? | 16433*
COc1cc(Cl)c(C)cc1-n1ccn(CC(=O)NCc2ccccc2)c(=O)c1=O | / | -3 | / | / | /
COc1ccc(C(=O)N2C(=S)C(c3ccccc3)=NC23CCC(C)CC3)cc1OC (stereo unspecified) | / | 37* | / | / | /
O=C(CN1C(=O)NC2(CCCC2)C1=O)Nc1nc(-c2ccccn2)cs1 | / | 98* | / | / | /
COc1ccc2nc(NC(=O)C(NS(=O)(=O)c3cccs3)C(C)C)sc2c1 (stereo unspecified) | -6 | 3 | -3 | -4 | 21430*
COc1ccc(Cl)cc1NC(=O)c1nnn(Cc2ccccc2F)c1-c1ccncc1 | / | -23 | / | / | /
c1ccc(Sc2nc(N3CCCCC3)nc(N3CCCCC3)n2)nc1 | 4 | -11 | -7 | ? | 19461*
Cc1ccc(C(=O)NC2CCCCCCC2)c(Cl)c1 | 27 | -20 | -9 | 3 | 4031
SMILES | BoNT F protease | SSB-PriA inh | Anthrax LF inh2 | BoNT A protease | Bead autofluor
COc1cccc(C(=O)N2CCN(Cc3cccc(F)c3)CC2)c1 | -2 | -10 | 0 | -1 | 23288*
CCOc1cc(C(c2c(C)[nH][nH]c2=O)c2c(C)[nH][nH]c2=O)ccc1OS(=O)(=O)c1ccccc1 | -6 | 9 | 0 | 0 | 20887*
O=C(Nc1ccccc1)c1ccn[nH]1 | -2 | -7 | -2 | -1 | 2448
COCCN(Cc1ccoc1)S(=O)(=O)c1ccc(OC(F)(F)F)cc1 | / | -7 | / | / | /
CN1CCN(C(=O)c2ccc(-c3cccs3)s2)CC1 | ? | 0 | 14 | 5 | 3847
COc1cccc(CNC(=O)Cn2cccc(-c3nc(-c4ccc(Br)cc4)no3)c2=O)c1 | / | -8 | / | / | /
COC(=O)c1ccc(NS(=O)(=O)c2cccc3cccnc23)cc1 | 8 | -10 | 0 | 4 | 18372*
COc1ccccc1N(CC(=O)Nc1ccc(S(=O)(=O)N2CCCCC2)cc1)S(C)(=O)=O | -4 | -7 | -2 | ? | 22900*
CCN(CC)c1ccc(C=Nc2ccc(C)cc2)c(O)c1 | 11 | -24 | 24 | 28 | 4258
COCCN(Cc1ccncc1)C(=O)C1CC1 | / | -10 | / | / | /
